The values that follow come from ChEMBL document CHEMBL1157539, “Thousands of chemical starting points for antimalarial lead identification” (Nature, 2010).

Structures are written as SMILES.

The assay has as its system Plasmodium falciparum. The assay can be described thus: GSK_TCMDC: Inhibition of Plasmodium falciparum Dd2 in whole red blood cells, using parasite LDH activity as an index of growth. Test compounds present at 2uM. Format: functional.
In turn, `O=c1cc(NCCCN(Cc2ccccc2)Cc2ccccc2)[nH]c2ccccc12` returned an Inhibition of 93%.

`CNC(=O)c1c(NC(=O)c2cccs2)sc2c1CCCC2` displayed an Inhibition of 2%. As for `NCC1CCCN1Cc1ccc(-c2cccc(-c3nc4cc(F)ccc4[nH]3)c2)cc1.O=C(O)C(F)(F)F` (stereo not given), the figure is 31%. `COc1cccc(CNC(=O)c2ccnc(-c3cccc(CN(C)C4CCN(C)CC4)c3)c2)c1.O=C(O)C(F)(F)F`: the Inhibition was determined as 46%. The result for `CCCC(C)Nc1nc(C)cc(NCCC(=O)Nc2ccc(OC)cc2)n1.O=C(O)C(F)(F)F` (stereo not given) reads 2%; that for `Cn1cnc2c(Nc3ccncc3)nc(-c3ccc4ccccc4c3)nc21`, 66%; that for `Cc1nc2ccc3ccc(CNc4ccc5c(c4)CN([C@@H](CCC(=O)O)C(=O)O)C5=O)cc3c2c(=O)[nH]1` [OSI-7904], 95%. As for `COc1cccc(C(=O)NCc2cccs2)c1OCc1ccccc1`, the figure is 0%.

Take `COc1ccc2ncc(F)c(CCN3CCC(CNCc4cccc5c4OCO5)CC3)c2n1.Cl`: the Inhibition was determined as 37%. Compound `CCN(CC)CCNC(=O)c1ccc(N/C=C2\C(=O)Nc3ccc(S(=O)(=O)Cc4c(Cl)cccc4Cl)cc32)cc1` showed an Inhibition of 56%.

`FC(F)(F)c1ccc2[nH]c(-c3ccc(-c4cccc(CN5CCC(CCN6CCCCC6)CC5)c4)cc3)nc2c1.O=C(O)C(F)(F)F` gave an Inhibition of 96%. As for `CCNc1cc(C(=O)N[C@@H](Cc2ccccc2)[C@H](O)CNC2CCC(C)(C)C2)cc(N2CCCCS2(=O)=O)c1.Cl` (stereo not given in full), the figure is 98%. As for `CCc1ccc(NC(=O)N(CCCn2ccnc2)Cc2csc(-c3ccc(CNCc4ccccc4)cc3)n2)cc1.O=C(O)C(F)(F)F`, the figure is 39%; as for `O=c1cc(NCCC(CNCc2ccoc2)NCc2cc(Br)cc(Br)c2)[nH]c2ccccc12` (stereo not given), 28%. The result for `O=C(O)C(F)(F)F.OCC1CCN(Cc2cccc(-c3ccc(-c4nc5cc(C(F)(F)F)ccc5[nH]4)s3)c2)CC1` reads 90%; that for `O=C(Nc1ccc(Cn2nc(Cl)c(N3CCCNCC3)cc2=O)cc1)Nc1ccc(-c2ccccc2)cc1.O=C(O)C(F)(F)F`, 36%. As for `O=C(Nc1ccc(Cl)cc1)Nc1ccc(-c2csc(-c3nc4ccccc4[nH]3)c2)cc1`, the Inhibition stood at 40%.

In turn, `COc1cccc2cc(C(=O)N[C@@H](CC(C)C)C(=O)N[C@H](C=NN3CC(=O)NC3=O)CC(C)C)oc12` returned an Inhibition of 64%. As for `COc1ccc(C2=CCN(c3ccc(Cl)c(Cl)c3)C2=O)cc1OCCN1CCCCC1.Cl`, the figure is 99%. As for `Nc1ccc(-c2ccc3ccnc(N)c3c2)cn1.O=C(O)C(F)(F)F`, the figure is 100%; as for `O=C(COc1ccc(C(=O)c2ccccc2)cc1)Nc1nccs1`, 18%; as for `O=C(N[C@H]1CCN(Cc2ccc(OCCN3CCCC3)c(Cl)c2)C1)c1ccc(Cl)c(Cl)c1.O=C(O)C(F)(F)F`, 46%. Compound `COc1ccc2nccc(N3CCC(SCCNS(=O)(=O)c4ccc5c(c4)OCCO5)C3)c2n1.Cl` (stereo not given) yielded an Inhibition of 87%. In turn, `Cc1ccn2c(N(Cc3ccccc3)C(=O)c3ccc(Cl)c(Cl)c3)c(-c3ccccc3)nc2c1` had an Inhibition of 0%. As for `COC(=O)C(c1ccc(NC(=O)[C@H](CC(C)C)NC(=O)OC(C)(C)C)cc1)c1ccc(NC(=O)[C@H](CC(C)C)NC(=O)OC(C)(C)C)cc1`, the figure is 42%; as for `COc1ccc(C2C(C(=O)Nc3ccc(C)c(F)c3)c3cc(OC)c(OC)cc3C(=O)N2C)cc1` (stereo not given), 26%; as for `CC[C@H](C)CNC(=O)c1ccnc(-c2cccc(CN3CCC(N4CCCC4)CC3)c2)c1.O=C(O)C(F)(F)F`, 12%. For `COc1ccccc1CCNc1ncnc2c1[nH]c1ccc(F)cc12`, the Inhibition worked out at 68%. The result for `CCc1nc(N)nc(N)c1-c1ccc(F)c(F)c1` reads 0%; that for `C[C@@H]1CN(C(c2cccc(O)c2)c2cccc(C(=O)N(C)c3cccc(F)c3)c2)[C@@H](C)CN1C(c1cccc(O)c1)c1cccc(C(=O)N(C)c2cccc(F)c2)c1.Cl` (stereo not given in full), 85%. The result for `COc1cc2nc(N3CCC(NC(=O)c4cccc(N(C)C)c4)CC3)nc(N)c2cc1OC.O=C(O)/C=C\C(=O)O` reads 0%; that for `O=C(Nc1ccc(-c2nc3ccccc3[nH]2)cc1)c1ccc(N2CCCC2)c([N+](=O)[O-])c1`, 95%. As for `COc1ccc(NS(=O)(=O)c2ccc(C(=O)Nc3ccc(C(F)(F)F)cc3)cc2)cc1N1CCN(CC2CC2)CC1.O=C(O)C(F)(F)F`, the Inhibition was found to be 0%. As for `O=C(/C=C/c1ccc(Cl)c(Cl)c1)NCCCCCN1CCC(NC(=O)Nc2ccc3c(c2)OCO3)CC1`, the figure is 5%; as for `CSc1ccc(C=CC(=O)NC(=O)c2ccccc2O)cc1`, 96%; as for `CC(C)(C)c1ccc(CNC(=O)c2cc(CNC3CCC(N)CC3)ccc2O)cc1` (stereo not given), 1%. The result for `CCCCN(CCCC)C(=O)CC(O)c1cc2c(Cl)cc(Cl)cc2c2cc(C(F)(F)F)ccc12` (stereo not given) reads 68%. As for `COc1cc(CNCCCNc2nc3ncccc3[nH]2)c2[nH]cc(Br)c2c1`, the figure is 3%.

Compound `O=C(Cc1cccc2ccccc12)NC1CCN(c2ccnc3cc(Cl)ccc23)C1.O=C(O)C(F)(F)F` (stereo not given) returned an Inhibition of 97%.

The compound `O=C1CCCC1Sc1nc2ccccc2c(=O)n1-c1ccc(Cl)c(Cl)c1` (stereo not given) showed an Inhibition of 42%.
